Assay results as given in PubChem BioAssay (Tox21).
Records with an inconclusive call do not appear. Calls of active or inactive are those of the source. Calls come from the whole dose curve; as a rule, active = well fitted cell-killing curve with a large enough effect in the repeat runs; inconclusive = weak or mixed curves, or effect the other way; inactive = flat fitted curve, though single readings scatter.
% is set by controls: 0 for no effect and ±100 for the full control effect.

Experiment: qHTS RealTime-Glo MT Cell Viability Assay in HEK293 cells - 8 hour (AID 1224887); note: top concentration of the series differs between compounds; nearly all actives have a fitted effect of over 50% in size
Settings: RealTime-Glo luminescence; series mostly up to 76.8 µM; activity change, negative = cytotoxicity: at the top concentration
How it was run: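 Viable HEK293 cells reduce a cell-permeant prosubstrate; the product diffuses out and is consumed by NanoLuc in the medium to give light. Compounds went in after a 5 h incubation and plates were read over the treatment course.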
With `CC(C)(C)C(=O)NCCCC(=O)O` the “activity change, negative = cytotoxicity” value was 2.77% [at 35.3 µM] (inactive).
With `Cc1nc2ccc(Cl)cc2[nH]1` the “activity change, negative = cytotoxicity” value was 0.683% (inactive).
In the case of `O=C(O)CCC(=O)Nc1ccc(S(=O)(=O)Nc2nccs2)cc1`, the “activity change, negative = cytotoxicity” value is reported as 0.198% [at 35.3 µM] (inactive).
For `COC(=O)c1ccc(NC(C)=O)cc1OC`, the “activity change, negative = cytotoxicity” value was 1.13% [at 35.3 µM] (inactive).
In the case of `CCO[Si](CC(C)C)(OCC)OCC`, the “activity change, negative = cytotoxicity” value is reported as 10.3% (inactive).
In the case of `Cc1ccc(O)c([N+](=O)[O-])c1`, the “activity change, negative = cytotoxicity” value is reported as -2.09% (inactive).
For `CCC(C)SSC(C)CC` (configuration not stated), the “activity change, negative = cytotoxicity” value was 14.8% (inactive).
